Reference: PubChem BioAssay AID743286 (National Center for Advancing Translational Sciences (NCATS), 2014)
About 340 (31%) of roughly 1,100 compounds were called active. About 40% were inconclusive and are not listed. These entries were drawn from the full list. Unmarked numbers belong to inactive results. Calls follow the shape of the dose curve; as a rule, active = well fitted inhibition curve with a large enough effect; inconclusive = small, poorly fitted or top-dose-only effect; inactive = flat fitted curve, though single readings scatter.

biological target: Phosphatidylinositol 5-phosphate 4-kinase type-2 alpha (Homo sapiens) (UniProt P48426); assay: qHTS for Inhibitors of PI5P4K: Confirmation in Primary Assay; details: PI5P4Kalpha enzyme, ADP-Glo luminescence, 60 min; series mostly up to 76.9 µM; activity change, negative = inhibition: at the top concentration; also: nearly all actives have a fitted effect of over 65% in size
Text: In addition to finding PI5P, we discovered the type II phosphatidylinositol 5-phosphate 4-kinase (PI5P4K) family (alpha, beta, gamma isoforms) that catalyze the conversion of PI5P to PI(4,5)P2. Alternatively, PI(4,5)P2 can also be synthesized through phosphatidylinositol-4-phosphate (PI4P) by the type I phosphatidylinositol 4-phosphate 5-kinases (PI4P5K). These PI5P4K enzymes therefore represent one way by which cells can regulate endogenous PI5P levels and play important roles in insulin signaling and in stress responses. […] A qHTS PI5P4K-alpha ADP-Glo assay was developed to identify specific modulators of human PI5P4K, phosphatidylinositol-5-phosphate 4-kinase (Type II PIPK). This assay was screened against the MLSMR containing ~400,000 small molecules (PubChem AID 652105). To confirm that the hits were not interacting with the detection enzyme system, a 1536-well counterscreen against the ADP-Glo kit (Promega) was utilized, as described in Davis et al., 2013 [1]. Davis et al., PLoS One. 2013;8(1):e54127. NIH Chemical Genomics Center [NCGC] NIH Molecular Libraries Probe Centers Network [MLPCN] MLPCN Grant: MH096575 Assay Submitter (PI): Atsuo Sasaki, Beth Israel Deaconess Medical Center
2 microL of PI5P4Kalpha/substrate buffer (columns 1-2, 5-48) are dispensed into Greiner white solid bottom 1536-well assay plates; column 3 receives only PI5P4Kalpha buffer as 0x substrate controls; column 4 receives only substrate buffer as 0x PI5P4Kalpha controls. Final assay buffer consists of 0.038 M HEPES pH 7.4, 0.28 mM EGTA, 0.1% CHAPS, and 5% DMSO (final concentration). Compounds are then transferred via Kalypsys pin tool equipped with 1536-pin array (10 nL slotted pins, V&P Scientific, San Diego, CA). Following addition of compound, 1 microL of ATP (5 microM final concentration, all columns) is added to initiate the reaction. ATP is diluted in an assay buffer consisting of 0.02 M HEPES pH 7.4, 60 mM MgCl2, 15 microM ATP, and 0.1% CHAPS. The plates are then incubated at room temperature for 60 minutes. ADP-Glo reagent 1 is added (2 microL) and plates incubated for 45 minutes, before ADP-Glo reagent 2 (4 microL) is added and plates incubated for 30 minutes. They are then transferred to a ViewLux high-throughput CCD imager (PerkinElmer) wherein single end-point measurements of luminescence are acquired using a clear filter.
% is scaled to controls: 0 for no effect and ±100 for the full control effect; potency is read from the fitted curve at half-maximal effect.

Sequence of Phosphatidylinositol 5-phosphate 4-kinase type-2 alpha (Homo sapiens) (P48426 whole entry, looked up, canonical isoform): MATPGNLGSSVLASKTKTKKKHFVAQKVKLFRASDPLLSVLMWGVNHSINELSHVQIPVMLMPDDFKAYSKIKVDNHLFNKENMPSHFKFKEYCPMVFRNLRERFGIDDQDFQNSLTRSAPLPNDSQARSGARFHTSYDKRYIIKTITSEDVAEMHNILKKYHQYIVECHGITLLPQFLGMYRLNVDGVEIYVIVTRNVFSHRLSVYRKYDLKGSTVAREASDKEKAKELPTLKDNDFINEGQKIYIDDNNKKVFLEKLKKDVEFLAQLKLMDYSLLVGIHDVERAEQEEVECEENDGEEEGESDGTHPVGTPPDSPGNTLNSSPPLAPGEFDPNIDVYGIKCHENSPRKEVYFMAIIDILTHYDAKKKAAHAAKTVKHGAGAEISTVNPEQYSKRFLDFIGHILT

Row | Structure (SMILES) | Potency | activity change, negative = inhibition [%]
1 | O=C(COc1ccc([N+](=O)[O-])cc1)Nc1cccnc1 |  | -5.44
2 | COc1ccc(C(=O)NC(CCSC)C(=O)N2CCCCCC2)cc1 (stereo not given) |  | -0.697
3 | NS(=O)(=O)c1ccc(CCNC(=O)c2ccc3nccnc3c2)cc1 | 14.1 µM (active) | 
4 | COCc1cc(N2CCCCC2)nc(-c2ccccc2)n1 |  | 0.478
5 | O=C(NC1CC1)c1ccc(NC(=O)C2CCC2)cc1 |  | 0.977
6 | Cc1ccc(CNc2ncnc3ccc(-c4ccc(CO)o4)cc23)o1 |  | -12.4
7 | CC(C)OC(=O)c1c(NS(=O)(=O)c2ccccc2)sc2c1CCCC2 |  | 1.37
8 | COc1ccc(C(=O)N2CCC(C(=O)Nc3ccc(C)cc3)CC2)cc1 |  | -0.331
9 | C#CCN1C(=O)S/C(=C\c2ccc(-c3ccc(C(=O)O)cc3C)o2)C1=O | 12.6 µM (active) | 
10 | CC(=O)N1c2ccc(S(=O)(=O)NCCC(=O)N(C)C3CCCCC3)cc2CC1C (stereo not given) |  | 0.892
11 | COc1ccc(C2CC(=O)N3CN(c4ccc(C)c(Cl)c4)CSC3=C2C#N)cc1OC (stereo not given) |  | -8.92
12 | O=C(CCS(=O)(=O)c1ccc2c(c1)NC(=O)CS2)NCCc1ccc(Cl)cc1 |  | -2.61
13 | CC(C)(C(=O)N1CCC1(C)C(=O)NS(=O)(=O)c1ccc(C#N)cc1)c1ccccc1 (stereo not given) |  | 0.35
14 | S=C(NCc1ccco1)NCc1ccco1 | 14.1 µM (active) | 
15 | COC(=O)CNC(=O)C1Cc2ccccc2CN1S(=O)(=O)c1cccs1 (stereo not given) |  | -1.95
16 | CCNC(=O)c1ccccc1SCC(=O)Nc1ccc(F)cc1 |  | 1.84
17 | Cc1ccc(S(=O)c2ccc(NC(=O)C3CC3)cc2C#N)cc1 (stereo not given) |  | 0.926
18 | O=C(O)C1CSC(c2coc3ccccc3c2=O)N1 (stereo not given) |  | -14.7
19 | CC(Oc1ccc(F)cc1)C(=O)N1CCN(c2ncccn2)CC1 (stereo not given) |  | 0.356
20 | COc1ccc(C(=O)c2sc(Nc3ccccc3F)nc2N)cc1 | 5.62 µM (active) | 
21 | COc1cc2nc(COc3ccccc3[N+](=O)[O-])oc(=O)c2cc1OC |  | -3.94
22 | O=S(=O)(c1ccc2nc(-c3ccco3)c(-c3ccco3)nc2c1)N1CCOCC1 | 15.8 µM (active) | 
23 | COc1cc(CNc2ccc(N3CCCC3)cc2)cc(Cl)c1OC |  | -18.4
24 | CCCCC1Cc2[nH][nH]c(=O)c2C(c2ccc(F)cc2)O1 (stereo not given) |  | -21.6
25 | O=S(=O)(c1ccccc1)N1N=C(c2cccs2)CC1c1ccc(Br)cc1 (stereo not given) |  | 4.73

Row | Structure (SMILES) | Potency | activity change, negative = inhibition [%]
26 | COc1cccc2c1C(=O)C[C@]1(CCCC[C@@H]1C)O2 |  | -0.193
27 | COc1ccccc1Cc1c(-c2ccco2)nc2cc(C)c(Br)c(C)n12 |  | -23.8
28 | Cc1ccc(-c2csc3ncnc(NCCC(=O)O)c23)cc1C | 14.1 µM (active) | 
29 | Clc1ccc2nc(CSc3nc4ccccc4o3)cn2c1 |  | 3.79
30 | COc1ccc(NC(C)=O)cc1NC(=O)CSc1nc2ncccc2[nH]1 |  | 1.09
31 | CCOc1ccc(C(Nc2cccnc2)c2cc(Cl)c3cccnc3c2O)cc1 (stereo not given) | 6.31 µM (active) | 
32 | Cc1nc(CS(=O)(=O)c2ccccc2)cc(N2CCOCC2)n1 |  | 1.26
33 | CCOC(=O)c1nnn(-c2ccccc2)c1C |  | -6.41
34 | NC(=O)c1c(NC(=O)c2cc3ccccc3o2)sc2c1CCC2 | 31.6 µM (active) | 
35 | CCCCNC(=O)C1(C)CCC(=O)N1c1cc(C(C)(C)C)nn1C (stereo not given) |  | 4.31
36 | O=C(NC(c1ccc(Cl)cc1)c1cc(Cl)c2cccnc2c1O)c1cccnc1 (stereo not given) | 22.4 µM (active) | 
37 | Cc1ccc(N(C(=O)CNC(=O)c2ccco2)C(C(=O)NC2CCCC2)c2cccnc2)c(C)c1 (stereo not given) |  | 0.488
38 | O=C(Nc1ccc(Cl)cc1)Nc1ccccc1CC[N+](=O)[O-] |  | -4.4
39 | CCN1CCN(Cc2ccc(NC(=O)c3ccc(C)c(NC(=O)c4cc(-c5ccc(Br)cc5)n[nH]4)c3)cc2C(F)(F)F)CC1 | 28.2 µM (active) | 
40 | COc1ccc(C(CNC(=O)c2ccc(OCc3cscn3)cc2)N2CCCC2)cc1 (stereo not given) |  | -4.41
41 | Cc1ccc(C)c(C2=NNC(=NCc3ccccc3)SC2)c1 |  | -10.7
42 | CN(Cc1ccccc1)C(=O)c1csc([C@H]2C[C@H](O)[C@@H](CO)O2)n1 |  | -0.235
43 | CCC(C)n1c(SCC(=O)Nc2ccc3[nH]c(=O)[nH]c3c2)nc2ccccc2c1=O (stereo not given) |  | -23.7
44 | O=C(COC(=O)C1CCCCC1)Nc1ccccc1OC(F)F |  | 3.6
45 | CC(C)(C)[C@H]1C=C(C(=O)N2CCOCC2)O[C@@H](OCc2ccc(CO)cc2)C1 |  | 12.7
46 | N#CC1=C2SCN(c3ccccc3)CN2C(=O)CC1c1ccccc1Cl (stereo not given) | 25.1 µM (active) | 
47 | O=S(=O)(Nc1nc(-c2ccccc2)cs1)c1cc(Cl)ccc1Cl | 28.2 µM (active) | 
48 | O=C(CN1CCN(c2ccccc2F)CC1)NCc1ccccc1 |  | 0.884
49 | COc1ccc(-c2cc(C(=O)Nc3ccccc3O)c3ccccc3n2)cc1 |  | -1.85
50 | COc1ccc(S(=O)(=O)N(C(=O)c2ccco2)c2cc3sc(=O)oc3c3ccccc23)cc1 |  | -19.6
